What all share (test): DAPPL (digital affinity profiling via proximity ligation, sequencing); 10 mM Tris-HCl pH 7.5, 50 mM NaCl, 1 mM DTT, 4% glycerol, room temperature, 30 min; GST-TFs on glutathione beads, 16-mer random dsDNA library, 0.1% formaldehyde crosslink after washing; high values mean tight binding
For assay [1], the target named is T1, FLI1 (Homo sapiens, UniProt Q01543 1-452).
T1 sequence: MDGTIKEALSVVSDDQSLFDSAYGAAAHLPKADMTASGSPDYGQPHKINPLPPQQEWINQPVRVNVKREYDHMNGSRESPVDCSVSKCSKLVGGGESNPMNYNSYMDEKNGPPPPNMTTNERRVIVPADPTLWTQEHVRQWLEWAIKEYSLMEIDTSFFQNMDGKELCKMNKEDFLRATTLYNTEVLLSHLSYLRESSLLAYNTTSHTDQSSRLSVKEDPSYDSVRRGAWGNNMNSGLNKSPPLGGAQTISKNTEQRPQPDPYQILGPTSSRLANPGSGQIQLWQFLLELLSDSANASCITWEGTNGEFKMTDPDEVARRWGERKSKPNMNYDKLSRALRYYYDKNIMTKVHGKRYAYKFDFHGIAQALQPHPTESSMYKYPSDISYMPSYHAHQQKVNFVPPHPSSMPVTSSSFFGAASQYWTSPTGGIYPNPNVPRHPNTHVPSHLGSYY
The note with it: protein: recombinant; tags: N-terminal GST; dsDNA, one strand shown. The gist of the method:
(§1)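 The binding signal reported is, for every hexamer, its read frequency for a factor over its read frequency for the tag-only sample. Reads came from pools of yeast-expressed, GST-fused human transcription factors on glutathione beads, barcoded with DNA and mixed with that sample, which were incubated with 200 nmole of a random double-stranded 16-mer DNA library in Tris/NaCl/DTT/glycerol buffer at room temperature for 30 min. After washing, the pools were crosslinked with 0.1% formaldehyde, proximity-ligated with BsaI/T4 ligase for 1 h at 37 °C, PCR-amplified and sequenced on an Illumina NextSeq500.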

For assay [2], the target named is T2, ELK1 (Homo sapiens, UniProt P19419 1-428).
T2 sequence: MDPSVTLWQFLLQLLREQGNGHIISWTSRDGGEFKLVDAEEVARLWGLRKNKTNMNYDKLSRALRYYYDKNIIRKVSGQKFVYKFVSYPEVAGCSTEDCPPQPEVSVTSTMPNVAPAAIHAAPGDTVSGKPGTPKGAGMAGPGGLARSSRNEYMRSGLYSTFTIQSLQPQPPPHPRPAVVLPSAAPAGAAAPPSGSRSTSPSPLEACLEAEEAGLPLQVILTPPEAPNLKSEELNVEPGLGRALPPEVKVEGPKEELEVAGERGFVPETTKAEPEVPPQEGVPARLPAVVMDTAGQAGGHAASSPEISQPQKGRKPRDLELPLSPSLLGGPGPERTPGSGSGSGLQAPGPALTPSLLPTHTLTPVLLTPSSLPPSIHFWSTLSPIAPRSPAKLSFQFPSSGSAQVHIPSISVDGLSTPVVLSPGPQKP
Conditions: protein: recombinant; tags: N-terminal GST; dsDNA, one strand shown. The gist of the method:
as §1

In assay [3] the target is T3, GABPA (Homo sapiens, UniProt Q06546 1-454).
T3 sequence: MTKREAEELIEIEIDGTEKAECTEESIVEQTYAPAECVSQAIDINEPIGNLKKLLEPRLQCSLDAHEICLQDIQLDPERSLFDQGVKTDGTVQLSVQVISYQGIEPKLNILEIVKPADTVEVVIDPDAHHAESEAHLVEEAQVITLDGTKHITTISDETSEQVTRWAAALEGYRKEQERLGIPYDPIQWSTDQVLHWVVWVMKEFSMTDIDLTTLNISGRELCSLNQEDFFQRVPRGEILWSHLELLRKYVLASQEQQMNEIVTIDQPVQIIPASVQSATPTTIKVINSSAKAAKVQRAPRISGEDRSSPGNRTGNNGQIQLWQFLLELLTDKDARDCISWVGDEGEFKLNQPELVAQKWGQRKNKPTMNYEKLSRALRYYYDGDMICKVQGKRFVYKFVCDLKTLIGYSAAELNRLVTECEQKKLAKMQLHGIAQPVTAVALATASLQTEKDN
The note with it: protein: recombinant; tags: N-terminal GST; dsDNA, one strand shown. The gist of the method:
as §1

Assay [4] concerns the target T4, ERG (Homo sapiens, UniProt P11308 1-479).
T4 sequence: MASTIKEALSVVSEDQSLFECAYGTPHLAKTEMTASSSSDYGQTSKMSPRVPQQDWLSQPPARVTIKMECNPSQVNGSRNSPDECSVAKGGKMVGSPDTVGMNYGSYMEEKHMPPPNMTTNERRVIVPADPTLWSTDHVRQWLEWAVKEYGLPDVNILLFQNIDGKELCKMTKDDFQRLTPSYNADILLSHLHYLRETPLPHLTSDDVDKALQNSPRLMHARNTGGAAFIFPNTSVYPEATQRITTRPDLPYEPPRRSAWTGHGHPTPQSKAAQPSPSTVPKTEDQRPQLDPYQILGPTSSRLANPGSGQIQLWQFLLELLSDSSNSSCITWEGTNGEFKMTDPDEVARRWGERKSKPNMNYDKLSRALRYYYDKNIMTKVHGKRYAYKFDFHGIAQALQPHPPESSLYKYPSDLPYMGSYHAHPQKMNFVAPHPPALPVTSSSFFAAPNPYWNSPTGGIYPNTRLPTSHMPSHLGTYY
Conditions: protein: recombinant; tags: N-terminal GST; dsDNA, one strand shown. The gist of the method:
as §1

Assay [5] concerns the target ELF1 (Homo sapiens, UniProt P32519 1-619). The note with it: protein: recombinant; tags: N-terminal GST; dsDNA, one strand shown. The gist of the method: as §1
Assay [6] deals with T5, EHF (Homo sapiens, UniProt Q9NZC4 1-300).
T5 sequence: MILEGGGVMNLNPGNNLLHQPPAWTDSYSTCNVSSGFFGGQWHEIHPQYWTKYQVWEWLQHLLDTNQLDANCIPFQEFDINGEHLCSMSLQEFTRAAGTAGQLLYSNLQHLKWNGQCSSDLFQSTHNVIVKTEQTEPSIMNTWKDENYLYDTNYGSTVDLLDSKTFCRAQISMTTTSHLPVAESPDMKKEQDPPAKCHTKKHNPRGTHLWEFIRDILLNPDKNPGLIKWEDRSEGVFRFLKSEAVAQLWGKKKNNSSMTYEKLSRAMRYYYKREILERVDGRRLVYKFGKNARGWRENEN
The note with it: protein: recombinant; tags: N-terminal GST; dsDNA, one strand shown. The method in brief: as §1

In assay [7] the target is SPI1 (Homo sapiens, UniProt P17947 1-270). The note with it: protein: recombinant; tags: N-terminal GST; dsDNA, one strand shown. The method in brief: as §1
The target of assay [8] is SPIB (Homo sapiens, UniProt Q01892 1-262). Conditions: protein: recombinant; tags: N-terminal GST; dsDNA, one strand shown. The method in brief: as §1
SPIB, sequence (Q01892 whole entry): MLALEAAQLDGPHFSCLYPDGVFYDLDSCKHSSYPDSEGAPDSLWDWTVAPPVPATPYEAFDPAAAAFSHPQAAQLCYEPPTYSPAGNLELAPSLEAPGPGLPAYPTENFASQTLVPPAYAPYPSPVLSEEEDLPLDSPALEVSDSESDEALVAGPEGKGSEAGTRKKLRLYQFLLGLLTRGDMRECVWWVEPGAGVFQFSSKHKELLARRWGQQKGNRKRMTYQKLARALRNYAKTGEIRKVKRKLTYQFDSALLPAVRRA
The target of assay [9] is T6, ELK3 (Homo sapiens, UniProt P41970 1-407).
T6 sequence: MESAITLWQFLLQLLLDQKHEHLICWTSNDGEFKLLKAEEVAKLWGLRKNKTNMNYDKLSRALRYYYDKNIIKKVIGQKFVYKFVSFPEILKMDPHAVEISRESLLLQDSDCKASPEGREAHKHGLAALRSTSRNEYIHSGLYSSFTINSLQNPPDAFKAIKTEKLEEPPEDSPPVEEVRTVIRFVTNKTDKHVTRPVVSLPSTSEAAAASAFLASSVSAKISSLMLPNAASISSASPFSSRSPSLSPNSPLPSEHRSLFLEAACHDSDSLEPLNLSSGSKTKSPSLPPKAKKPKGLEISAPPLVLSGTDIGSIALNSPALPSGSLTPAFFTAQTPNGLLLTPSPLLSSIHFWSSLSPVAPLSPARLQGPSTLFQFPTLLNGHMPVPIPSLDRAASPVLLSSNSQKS
The note with it: protein: recombinant; tags: N-terminal GST; dsDNA, one strand shown. The method in brief: as §1

In assay [10] the target is T7, FEV (Homo sapiens, UniProt Q99581 1-238).
T7 sequence: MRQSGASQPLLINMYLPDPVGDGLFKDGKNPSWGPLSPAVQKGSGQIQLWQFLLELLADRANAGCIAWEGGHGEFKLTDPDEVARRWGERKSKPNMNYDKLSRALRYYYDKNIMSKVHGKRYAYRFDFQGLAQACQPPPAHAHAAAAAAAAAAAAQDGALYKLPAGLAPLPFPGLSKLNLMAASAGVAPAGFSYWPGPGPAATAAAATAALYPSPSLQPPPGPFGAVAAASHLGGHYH
The note with it: protein: recombinant; tags: N-terminal GST; dsDNA, one strand shown. The gist of the method:
as §1

Assay [11] addresses ETV5 (Homo sapiens, UniProt P41161 1-510). The note with it: protein: recombinant; tags: N-terminal GST; dsDNA, one strand shown. The gist of the method:
as §1

Assay [12] deals with HSF1 (Homo sapiens, UniProt Q00613 1-529). The note with it: protein: recombinant; tags: N-terminal GST; chain copies: 3; dsDNA, one strand shown. The gist of the method: as §1
HSF1, sequence (Q00613 whole entry): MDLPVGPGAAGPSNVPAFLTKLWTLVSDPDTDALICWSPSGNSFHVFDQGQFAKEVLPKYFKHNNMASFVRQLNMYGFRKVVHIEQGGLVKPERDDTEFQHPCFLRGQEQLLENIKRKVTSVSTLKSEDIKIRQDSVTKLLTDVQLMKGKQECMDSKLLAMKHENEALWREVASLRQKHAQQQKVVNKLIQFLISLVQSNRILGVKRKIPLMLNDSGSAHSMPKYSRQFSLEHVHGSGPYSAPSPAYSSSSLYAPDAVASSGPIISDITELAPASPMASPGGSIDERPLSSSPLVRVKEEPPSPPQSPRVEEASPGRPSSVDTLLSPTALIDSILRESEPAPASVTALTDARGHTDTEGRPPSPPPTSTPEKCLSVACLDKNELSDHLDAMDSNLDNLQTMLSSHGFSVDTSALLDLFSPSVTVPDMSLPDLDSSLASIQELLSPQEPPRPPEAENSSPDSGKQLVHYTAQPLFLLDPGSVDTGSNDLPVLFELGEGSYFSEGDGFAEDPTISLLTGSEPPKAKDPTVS
Assay [13] deals with T8, SPIC (Homo sapiens, UniProt Q8N5J4 1-248).
T8 sequence: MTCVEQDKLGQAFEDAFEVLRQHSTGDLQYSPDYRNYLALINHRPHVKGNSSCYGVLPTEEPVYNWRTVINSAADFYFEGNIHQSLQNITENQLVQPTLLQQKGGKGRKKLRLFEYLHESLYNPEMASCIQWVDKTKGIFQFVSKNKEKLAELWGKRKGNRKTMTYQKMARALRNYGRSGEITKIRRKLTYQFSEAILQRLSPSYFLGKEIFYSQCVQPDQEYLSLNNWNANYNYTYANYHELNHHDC
The note with it: protein: recombinant; tags: N-terminal GST; dsDNA, one strand shown. The method in brief:
as §1

For assay [14], the target named is ELF4 (Homo sapiens, UniProt Q99607 1-663). The note with it: protein: recombinant; tags: N-terminal GST; dsDNA, one strand shown. The gist of the method: as §1
ELF4, sequence (Q99607 whole entry): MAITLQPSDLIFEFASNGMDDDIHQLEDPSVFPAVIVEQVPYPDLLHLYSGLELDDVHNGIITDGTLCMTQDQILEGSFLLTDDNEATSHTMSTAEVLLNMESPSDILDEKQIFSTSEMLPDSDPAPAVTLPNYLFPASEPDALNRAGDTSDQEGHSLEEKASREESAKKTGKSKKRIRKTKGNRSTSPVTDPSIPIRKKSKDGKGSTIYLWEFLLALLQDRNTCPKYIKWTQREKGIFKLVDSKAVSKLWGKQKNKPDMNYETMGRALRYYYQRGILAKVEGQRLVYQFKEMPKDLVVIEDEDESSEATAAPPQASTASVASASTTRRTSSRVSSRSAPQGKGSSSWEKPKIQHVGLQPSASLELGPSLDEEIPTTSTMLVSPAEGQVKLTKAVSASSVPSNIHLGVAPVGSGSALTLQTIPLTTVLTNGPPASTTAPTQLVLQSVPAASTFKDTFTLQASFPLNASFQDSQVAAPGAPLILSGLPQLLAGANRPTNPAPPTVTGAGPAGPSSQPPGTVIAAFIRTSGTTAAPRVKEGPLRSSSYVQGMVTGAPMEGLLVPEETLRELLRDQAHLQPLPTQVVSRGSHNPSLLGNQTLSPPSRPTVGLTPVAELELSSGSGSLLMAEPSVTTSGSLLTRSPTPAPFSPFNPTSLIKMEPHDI
Assay [15] has as its target T9, ELK4 (Homo sapiens, UniProt P28324-2 1-405).
T9 sequence: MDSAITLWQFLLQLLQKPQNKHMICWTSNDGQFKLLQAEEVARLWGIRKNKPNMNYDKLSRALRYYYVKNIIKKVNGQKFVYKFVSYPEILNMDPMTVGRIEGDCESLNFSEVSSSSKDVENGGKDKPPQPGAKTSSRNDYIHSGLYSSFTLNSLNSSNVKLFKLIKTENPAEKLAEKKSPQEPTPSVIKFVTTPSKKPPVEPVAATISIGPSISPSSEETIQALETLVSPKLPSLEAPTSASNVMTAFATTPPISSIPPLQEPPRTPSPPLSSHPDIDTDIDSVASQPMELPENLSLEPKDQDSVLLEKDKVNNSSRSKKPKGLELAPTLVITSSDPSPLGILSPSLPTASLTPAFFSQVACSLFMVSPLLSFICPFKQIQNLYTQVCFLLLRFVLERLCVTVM
The note with it: protein: recombinant; tags: N-terminal GST; dsDNA, one strand shown. The method in brief: as §1

Assay [16] deals with T10, ETV2 (Homo sapiens, UniProt O00321 1-342).
T10 sequence: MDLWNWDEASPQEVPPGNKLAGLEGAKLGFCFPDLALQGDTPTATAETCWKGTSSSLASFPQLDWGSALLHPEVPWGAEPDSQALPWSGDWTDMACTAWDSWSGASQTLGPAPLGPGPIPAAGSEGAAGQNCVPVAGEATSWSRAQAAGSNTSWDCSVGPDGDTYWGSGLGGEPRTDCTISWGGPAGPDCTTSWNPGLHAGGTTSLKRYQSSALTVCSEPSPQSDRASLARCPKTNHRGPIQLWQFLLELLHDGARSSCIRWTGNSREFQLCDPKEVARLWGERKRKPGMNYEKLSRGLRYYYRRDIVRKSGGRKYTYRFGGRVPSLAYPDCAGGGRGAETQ
The note with it: protein: recombinant; tags: N-terminal GST; dsDNA, one strand shown. The method in brief: as §1

For assay [17], the target named is CRX (Homo sapiens, UniProt O43186 1-299). The note with it: protein: recombinant; tags: N-terminal GST; dsDNA, one strand shown. The method in brief:
as §1

Assay [18] deals with ETV1 (Homo sapiens, UniProt P50549 1-477). Conditions: protein: recombinant; tags: N-terminal GST; dsDNA, one strand shown. The method in brief:
as §1

The values below come from publication PMC7862700, “An all-to-all approach to the identification of sequence-specific readers for epigenetic DNA modifications on cytosine”.

CRX, sequence (O43186 whole entry): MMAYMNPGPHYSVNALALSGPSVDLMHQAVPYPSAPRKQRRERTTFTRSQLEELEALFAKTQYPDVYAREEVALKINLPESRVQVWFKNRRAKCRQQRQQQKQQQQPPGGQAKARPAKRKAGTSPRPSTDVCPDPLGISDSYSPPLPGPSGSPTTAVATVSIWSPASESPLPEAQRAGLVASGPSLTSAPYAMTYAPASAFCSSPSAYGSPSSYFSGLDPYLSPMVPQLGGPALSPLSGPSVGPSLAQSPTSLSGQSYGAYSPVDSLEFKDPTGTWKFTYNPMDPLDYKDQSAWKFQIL
ETV1, sequence (P50549 whole entry): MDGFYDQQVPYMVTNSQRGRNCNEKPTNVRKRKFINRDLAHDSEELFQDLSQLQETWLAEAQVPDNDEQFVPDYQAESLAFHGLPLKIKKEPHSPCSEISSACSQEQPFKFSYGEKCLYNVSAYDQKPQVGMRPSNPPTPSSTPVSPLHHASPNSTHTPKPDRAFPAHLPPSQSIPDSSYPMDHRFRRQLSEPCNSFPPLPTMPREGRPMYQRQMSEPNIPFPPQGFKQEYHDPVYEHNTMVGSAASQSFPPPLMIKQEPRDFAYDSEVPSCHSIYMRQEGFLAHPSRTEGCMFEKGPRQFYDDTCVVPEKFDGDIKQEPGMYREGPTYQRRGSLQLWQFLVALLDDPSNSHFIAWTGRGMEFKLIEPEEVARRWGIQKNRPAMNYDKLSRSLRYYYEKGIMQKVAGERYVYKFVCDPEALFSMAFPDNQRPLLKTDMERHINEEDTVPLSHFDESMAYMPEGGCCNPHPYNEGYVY
ETV5, sequence (P41161 whole entry): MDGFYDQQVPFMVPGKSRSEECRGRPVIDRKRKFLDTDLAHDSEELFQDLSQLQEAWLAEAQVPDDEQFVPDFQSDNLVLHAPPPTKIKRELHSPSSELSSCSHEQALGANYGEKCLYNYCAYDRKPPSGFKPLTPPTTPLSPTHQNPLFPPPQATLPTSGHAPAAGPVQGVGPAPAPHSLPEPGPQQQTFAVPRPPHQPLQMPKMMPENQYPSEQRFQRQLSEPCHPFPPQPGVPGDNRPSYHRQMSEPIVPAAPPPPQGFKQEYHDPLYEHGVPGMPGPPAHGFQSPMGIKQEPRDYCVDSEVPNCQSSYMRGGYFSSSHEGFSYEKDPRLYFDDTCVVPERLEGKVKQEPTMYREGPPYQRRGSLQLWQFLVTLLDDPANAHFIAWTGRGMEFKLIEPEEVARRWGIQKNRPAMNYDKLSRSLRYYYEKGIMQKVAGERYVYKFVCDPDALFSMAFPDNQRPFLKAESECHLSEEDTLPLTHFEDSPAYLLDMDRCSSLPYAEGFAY
ELF1, sequence (P32519 whole entry): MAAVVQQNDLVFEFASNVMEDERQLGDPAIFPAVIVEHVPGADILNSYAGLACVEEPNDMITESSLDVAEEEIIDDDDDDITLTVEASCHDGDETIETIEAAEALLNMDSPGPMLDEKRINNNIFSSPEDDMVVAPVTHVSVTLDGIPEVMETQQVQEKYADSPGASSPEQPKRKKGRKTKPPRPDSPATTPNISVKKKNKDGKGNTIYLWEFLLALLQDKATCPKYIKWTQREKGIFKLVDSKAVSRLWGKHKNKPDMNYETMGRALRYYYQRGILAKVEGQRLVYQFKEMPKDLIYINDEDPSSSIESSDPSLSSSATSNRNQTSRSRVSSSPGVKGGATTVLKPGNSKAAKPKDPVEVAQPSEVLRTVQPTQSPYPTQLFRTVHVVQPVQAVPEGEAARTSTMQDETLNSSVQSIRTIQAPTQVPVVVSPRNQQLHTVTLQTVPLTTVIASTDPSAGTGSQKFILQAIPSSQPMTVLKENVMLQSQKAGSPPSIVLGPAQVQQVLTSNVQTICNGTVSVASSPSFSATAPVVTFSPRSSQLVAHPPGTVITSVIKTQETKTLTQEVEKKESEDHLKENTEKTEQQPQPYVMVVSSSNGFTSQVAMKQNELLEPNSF

In the case of GATACT, the binding signal was 1.14 fold enrichment (6-mer frequency, TF over GST control) in assay [1]; 1.01 fold enrichment (6-mer frequency, TF over GST control) in assay [2]; 1.2 fold enrichment (6-mer frequency, TF over GST control) in [3]; 1.21 fold enrichment (6-mer frequency, TF over GST control) in [4]; 1.1 fold enrichment (6-mer frequency, TF over GST control) in assay [5]; 1.21 fold enrichment (6-mer frequency, TF over GST control) in assay [6]. Further, the binding signal in assay [7] is 1.12 fold enrichment (6-mer frequency, TF over GST control); in assay [8], 1.16 fold enrichment (6-mer frequency, TF over GST control); in assay [9], 1.09 fold enrichment (6-mer frequency, TF over GST control); in assay [10] it was 1.1 fold enrichment (6-mer frequency, TF over GST control); in assay [11], 1.07 fold enrichment (6-mer frequency, TF over GST control); in [12], 1.07 fold enrichment (6-mer frequency, TF over GST control). Further, the binding signal was 1.05 fold enrichment (6-mer frequency, TF over GST control) in assay [13]; 1.18 fold enrichment (6-mer frequency, TF over GST control) in [14]; 1.18 fold enrichment (6-mer frequency, TF over GST control) in assay [15]; 1.02 fold enrichment (6-mer frequency, TF over GST control) in assay [16]; 1.07 fold enrichment (6-mer frequency, TF over GST control) in assay [17]; 1.1 fold enrichment (6-mer frequency, TF over GST control) in [18].
